# Measurements as given in paper PMC7862700, “An all-to-all approach to the identification of sequence-specific readers for epigenetic DNA modifications on cytosine”.
# Experiments:
# Test in all cases: DAPPL (digital affinity profiling via proximity ligation, sequencing); 10 mM Tris-HCl pH 7.5, 50 mM NaCl, 1 mM DTT, 4% glycerol, room temperature, 30 min; GST-TFs on glutathione beads, 16-mer random dsDNA library, 0.1% formaldehyde crosslink after washing; high values mean tight binding
# [1] = target: T1, FLI1 (Homo sapiens, UniProt Q01543 1-452); settings: protein: recombinant; tags: N-terminal GST; dsDNA, one strand shown
# T1 sequence: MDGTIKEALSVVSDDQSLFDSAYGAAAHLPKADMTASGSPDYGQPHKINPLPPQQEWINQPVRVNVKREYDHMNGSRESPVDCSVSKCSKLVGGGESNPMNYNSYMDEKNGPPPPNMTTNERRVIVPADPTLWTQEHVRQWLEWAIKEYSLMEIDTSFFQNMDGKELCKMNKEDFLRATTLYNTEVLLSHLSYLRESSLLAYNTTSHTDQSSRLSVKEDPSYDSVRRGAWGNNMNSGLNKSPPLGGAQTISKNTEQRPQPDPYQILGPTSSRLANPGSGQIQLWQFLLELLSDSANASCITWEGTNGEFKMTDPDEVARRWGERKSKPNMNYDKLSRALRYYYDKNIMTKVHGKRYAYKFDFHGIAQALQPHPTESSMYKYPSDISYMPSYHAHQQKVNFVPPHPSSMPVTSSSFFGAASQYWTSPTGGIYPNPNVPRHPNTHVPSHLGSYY
# How it was run: (§1)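 A tag-only sample was pooled with DNA-barcoded human transcription factors that had been expressed in yeast as GST fusions and captured on glutathione beads. The pools were incubated for 30 min at room temperature with 200 nmole of a random double-stranded 16-mer DNA library in Tris/NaCl/DTT/glycerol buffer, then washed, crosslinked with 0.1% formaldehyde, proximity-ligated (BsaI/T4 ligase, 1 h, 37 °C), PCR-amplified and sequenced on an Illumina NextSeq500. Binding signal is each hexamer's read frequency for a factor divided by its frequency for the tag-only sample.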
# [2] = target: T2, ELK1 (Homo sapiens, UniProt P19419 1-428); settings: protein: recombinant; tags: N-terminal GST; dsDNA, one strand shown
# T2 sequence: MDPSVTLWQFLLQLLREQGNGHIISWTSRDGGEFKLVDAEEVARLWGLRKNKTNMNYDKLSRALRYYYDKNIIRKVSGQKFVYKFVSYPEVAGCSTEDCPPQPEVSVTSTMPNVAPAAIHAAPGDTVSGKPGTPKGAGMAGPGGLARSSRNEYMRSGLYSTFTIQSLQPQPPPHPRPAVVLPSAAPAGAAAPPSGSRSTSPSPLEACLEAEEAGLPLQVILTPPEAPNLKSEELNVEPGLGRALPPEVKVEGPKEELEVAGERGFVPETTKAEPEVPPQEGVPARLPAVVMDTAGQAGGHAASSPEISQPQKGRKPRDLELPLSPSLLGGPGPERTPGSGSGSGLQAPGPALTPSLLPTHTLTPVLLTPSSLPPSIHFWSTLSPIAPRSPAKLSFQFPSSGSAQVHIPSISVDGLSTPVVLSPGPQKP
# How it was run: as §1
# [3] = target: T3, GABPA (Homo sapiens, UniProt Q06546 1-454); settings: protein: recombinant; tags: N-terminal GST; dsDNA, one strand shown
# T3 sequence: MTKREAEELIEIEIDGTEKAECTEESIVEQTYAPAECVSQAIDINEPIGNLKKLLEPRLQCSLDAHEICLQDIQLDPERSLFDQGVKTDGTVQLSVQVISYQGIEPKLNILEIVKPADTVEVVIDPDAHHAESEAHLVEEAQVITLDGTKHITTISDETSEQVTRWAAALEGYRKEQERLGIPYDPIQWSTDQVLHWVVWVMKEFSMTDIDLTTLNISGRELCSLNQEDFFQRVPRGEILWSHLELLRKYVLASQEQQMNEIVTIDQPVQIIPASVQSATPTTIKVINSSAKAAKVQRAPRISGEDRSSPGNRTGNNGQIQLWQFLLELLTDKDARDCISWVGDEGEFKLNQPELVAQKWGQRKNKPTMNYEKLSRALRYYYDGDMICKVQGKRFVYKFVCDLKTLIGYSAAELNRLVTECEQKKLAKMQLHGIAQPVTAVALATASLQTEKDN
# How it was run: as §1
# [4] = target: T4, ERG (Homo sapiens, UniProt P11308 1-479); settings: protein: recombinant; tags: N-terminal GST; dsDNA, one strand shown
# T4 sequence: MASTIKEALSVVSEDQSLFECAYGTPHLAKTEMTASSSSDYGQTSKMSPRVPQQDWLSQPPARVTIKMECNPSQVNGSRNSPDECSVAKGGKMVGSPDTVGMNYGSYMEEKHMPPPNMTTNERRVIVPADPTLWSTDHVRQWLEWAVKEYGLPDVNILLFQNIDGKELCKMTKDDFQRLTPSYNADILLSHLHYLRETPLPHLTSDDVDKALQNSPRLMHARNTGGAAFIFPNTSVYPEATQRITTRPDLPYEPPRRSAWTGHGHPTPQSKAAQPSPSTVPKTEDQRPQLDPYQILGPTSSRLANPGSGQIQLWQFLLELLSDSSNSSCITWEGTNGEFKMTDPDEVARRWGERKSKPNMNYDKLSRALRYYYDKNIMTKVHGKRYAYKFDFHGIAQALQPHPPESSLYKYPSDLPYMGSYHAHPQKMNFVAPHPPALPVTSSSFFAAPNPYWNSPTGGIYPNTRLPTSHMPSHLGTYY
# How it was run: as §1
# [5] = target: ELF1 (Homo sapiens, UniProt P32519 1-619); settings: protein: recombinant; tags: N-terminal GST; dsDNA, one strand shown
# How it was run: as §1
# [6] = target: T5, EHF (Homo sapiens, UniProt Q9NZC4 1-300); settings: protein: recombinant; tags: N-terminal GST; dsDNA, one strand shown
# T5 sequence: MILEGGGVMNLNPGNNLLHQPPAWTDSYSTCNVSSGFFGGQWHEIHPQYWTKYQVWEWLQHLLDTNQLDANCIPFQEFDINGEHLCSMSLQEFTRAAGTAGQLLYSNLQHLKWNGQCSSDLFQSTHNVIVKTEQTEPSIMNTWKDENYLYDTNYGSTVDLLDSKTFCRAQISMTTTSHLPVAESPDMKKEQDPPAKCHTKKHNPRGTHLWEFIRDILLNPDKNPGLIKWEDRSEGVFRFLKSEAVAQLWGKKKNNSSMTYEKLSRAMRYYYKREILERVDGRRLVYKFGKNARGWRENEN
# How it was run: as §1
# [7] = target: SPI1 (Homo sapiens, UniProt P17947 1-270); settings: protein: recombinant; tags: N-terminal GST; dsDNA, one strand shown
# How it was run: as §1
# [8] = target: SPIB (Homo sapiens, UniProt Q01892 1-262); settings: protein: recombinant; tags: N-terminal GST; dsDNA, one strand shown
# How it was run: as §1
# [9] = target: T6, ELK3 (Homo sapiens, UniProt P41970 1-407); settings: protein: recombinant; tags: N-terminal GST; dsDNA, one strand shown
# T6 sequence: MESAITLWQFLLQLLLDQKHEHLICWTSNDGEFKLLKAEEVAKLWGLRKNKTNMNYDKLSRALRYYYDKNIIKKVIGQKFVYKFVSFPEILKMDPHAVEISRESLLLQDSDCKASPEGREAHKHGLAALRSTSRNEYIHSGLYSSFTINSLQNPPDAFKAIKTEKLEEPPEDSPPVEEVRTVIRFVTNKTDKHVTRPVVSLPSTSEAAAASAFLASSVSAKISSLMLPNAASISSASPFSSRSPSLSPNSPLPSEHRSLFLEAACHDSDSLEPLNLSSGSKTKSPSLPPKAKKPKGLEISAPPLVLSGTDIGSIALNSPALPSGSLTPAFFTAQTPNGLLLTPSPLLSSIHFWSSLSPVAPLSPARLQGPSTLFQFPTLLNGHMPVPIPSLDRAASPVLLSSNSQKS
# How it was run: as §1
# [10] = target: T7, FEV (Homo sapiens, UniProt Q99581 1-238); settings: protein: recombinant; tags: N-terminal GST; dsDNA, one strand shown
# T7 sequence: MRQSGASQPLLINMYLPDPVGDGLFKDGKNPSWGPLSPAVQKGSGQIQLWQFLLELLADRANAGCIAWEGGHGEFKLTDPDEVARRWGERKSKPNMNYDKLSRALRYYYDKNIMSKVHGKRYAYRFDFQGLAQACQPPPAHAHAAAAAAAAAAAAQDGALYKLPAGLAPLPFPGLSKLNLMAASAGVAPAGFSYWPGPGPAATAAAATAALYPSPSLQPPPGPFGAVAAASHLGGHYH
# How it was run: as §1
# [11] = target: ETV5 (Homo sapiens, UniProt P41161 1-510); settings: protein: recombinant; tags: N-terminal GST; dsDNA, one strand shown
# How it was run: as §1
# [12] = target: HSF1 (Homo sapiens, UniProt Q00613 1-529); settings: protein: recombinant; tags: N-terminal GST; chain copies: 3; dsDNA, one strand shown
# How it was run: as §1
# [13] = target: T8, SPIC (Homo sapiens, UniProt Q8N5J4 1-248); settings: protein: recombinant; tags: N-terminal GST; dsDNA, one strand shown
# T8 sequence: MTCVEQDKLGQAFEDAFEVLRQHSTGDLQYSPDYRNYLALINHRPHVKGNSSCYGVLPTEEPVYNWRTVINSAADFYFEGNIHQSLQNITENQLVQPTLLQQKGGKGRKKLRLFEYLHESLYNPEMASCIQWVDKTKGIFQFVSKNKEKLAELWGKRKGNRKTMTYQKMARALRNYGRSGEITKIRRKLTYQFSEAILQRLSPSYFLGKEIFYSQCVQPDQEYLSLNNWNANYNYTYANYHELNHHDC
# How it was run: as §1
# [14] = target: ELF4 (Homo sapiens, UniProt Q99607 1-663); settings: protein: recombinant; tags: N-terminal GST; dsDNA, one strand shown
# How it was run: as §1
# [15] = target: T9, ELK4 (Homo sapiens, UniProt P28324-2 1-405); settings: protein: recombinant; tags: N-terminal GST; dsDNA, one strand shown
# T9 sequence: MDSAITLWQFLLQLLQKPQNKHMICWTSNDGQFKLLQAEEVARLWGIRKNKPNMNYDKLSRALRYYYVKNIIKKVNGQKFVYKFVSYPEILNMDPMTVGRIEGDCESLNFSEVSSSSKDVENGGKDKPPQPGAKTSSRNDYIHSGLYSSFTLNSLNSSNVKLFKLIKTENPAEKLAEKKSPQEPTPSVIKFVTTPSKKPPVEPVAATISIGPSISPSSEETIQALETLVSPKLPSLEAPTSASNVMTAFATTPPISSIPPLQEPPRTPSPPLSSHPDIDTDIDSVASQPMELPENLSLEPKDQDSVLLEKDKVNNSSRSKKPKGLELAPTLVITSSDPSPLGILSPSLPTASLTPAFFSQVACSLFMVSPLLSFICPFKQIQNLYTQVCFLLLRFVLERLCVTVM
# How it was run: as §1
# [16] = target: T10, ETV2 (Homo sapiens, UniProt O00321 1-342); settings: protein: recombinant; tags: N-terminal GST; dsDNA, one strand shown
# T10 sequence: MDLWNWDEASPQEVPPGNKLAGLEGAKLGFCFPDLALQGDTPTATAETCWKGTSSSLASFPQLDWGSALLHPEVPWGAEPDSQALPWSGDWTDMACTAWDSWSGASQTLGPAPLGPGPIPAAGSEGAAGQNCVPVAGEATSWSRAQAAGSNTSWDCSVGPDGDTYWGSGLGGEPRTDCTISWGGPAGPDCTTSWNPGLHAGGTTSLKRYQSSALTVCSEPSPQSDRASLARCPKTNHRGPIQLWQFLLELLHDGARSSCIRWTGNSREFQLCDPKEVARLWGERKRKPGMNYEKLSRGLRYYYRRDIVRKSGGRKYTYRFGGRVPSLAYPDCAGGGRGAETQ
# How it was run: as §1
# [17] = target: T11, ELF3 (Homo sapiens, UniProt P78545 1-371); settings: protein: recombinant; tags: N-terminal GST; dsDNA, one strand shown
# T11 sequence: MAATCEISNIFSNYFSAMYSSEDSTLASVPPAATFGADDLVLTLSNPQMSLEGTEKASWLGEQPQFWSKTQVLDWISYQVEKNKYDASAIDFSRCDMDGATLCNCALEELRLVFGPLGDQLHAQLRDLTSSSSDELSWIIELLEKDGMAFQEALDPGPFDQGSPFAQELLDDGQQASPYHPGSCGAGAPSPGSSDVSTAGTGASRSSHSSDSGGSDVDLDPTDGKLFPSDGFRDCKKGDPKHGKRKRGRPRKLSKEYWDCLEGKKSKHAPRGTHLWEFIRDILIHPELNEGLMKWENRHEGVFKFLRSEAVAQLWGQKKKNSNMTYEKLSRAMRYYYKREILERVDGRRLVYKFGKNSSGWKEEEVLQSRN
# How it was run: as §1
# [18] = target: CRX (Homo sapiens, UniProt O43186 1-299); settings: protein: recombinant; tags: N-terminal GST; dsDNA, one strand shown
# How it was run: as §1
# [19] = target: ETV1 (Homo sapiens, UniProt P50549 1-477); settings: protein: recombinant; tags: N-terminal GST; dsDNA, one strand shown
# How it was run: as §1
# Sequence of HSF1 (Q00613 whole entry): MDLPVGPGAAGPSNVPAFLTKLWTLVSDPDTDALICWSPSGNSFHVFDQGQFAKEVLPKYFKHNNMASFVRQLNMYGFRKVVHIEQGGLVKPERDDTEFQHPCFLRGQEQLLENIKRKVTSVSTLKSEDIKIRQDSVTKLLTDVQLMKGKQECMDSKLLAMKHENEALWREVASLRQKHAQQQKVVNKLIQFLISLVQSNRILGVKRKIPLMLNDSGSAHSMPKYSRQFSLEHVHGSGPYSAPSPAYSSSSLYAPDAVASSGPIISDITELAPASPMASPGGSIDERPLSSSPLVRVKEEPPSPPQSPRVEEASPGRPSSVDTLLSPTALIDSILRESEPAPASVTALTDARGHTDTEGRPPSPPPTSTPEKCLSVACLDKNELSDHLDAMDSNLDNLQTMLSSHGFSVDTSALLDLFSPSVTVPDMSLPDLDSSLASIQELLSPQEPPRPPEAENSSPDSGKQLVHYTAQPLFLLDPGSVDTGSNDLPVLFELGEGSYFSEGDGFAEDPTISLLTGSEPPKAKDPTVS
# Sequence of ELF1 (P32519 whole entry): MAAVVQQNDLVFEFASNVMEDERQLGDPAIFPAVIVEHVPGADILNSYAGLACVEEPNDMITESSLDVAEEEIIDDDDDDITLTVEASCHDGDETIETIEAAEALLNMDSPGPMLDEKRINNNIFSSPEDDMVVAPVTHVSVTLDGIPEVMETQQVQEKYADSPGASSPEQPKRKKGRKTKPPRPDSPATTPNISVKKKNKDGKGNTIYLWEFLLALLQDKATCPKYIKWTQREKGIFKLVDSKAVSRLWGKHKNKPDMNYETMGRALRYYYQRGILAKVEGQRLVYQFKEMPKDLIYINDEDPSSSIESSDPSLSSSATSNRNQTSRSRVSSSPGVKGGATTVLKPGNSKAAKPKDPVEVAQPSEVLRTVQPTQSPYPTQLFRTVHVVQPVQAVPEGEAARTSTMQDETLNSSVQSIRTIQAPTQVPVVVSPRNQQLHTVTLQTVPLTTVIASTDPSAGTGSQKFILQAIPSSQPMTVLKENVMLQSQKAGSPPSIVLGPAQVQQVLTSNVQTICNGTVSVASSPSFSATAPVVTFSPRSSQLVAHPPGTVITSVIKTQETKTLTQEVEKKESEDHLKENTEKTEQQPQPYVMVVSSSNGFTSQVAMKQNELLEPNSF
# Sequence of ETV1 (P50549 whole entry): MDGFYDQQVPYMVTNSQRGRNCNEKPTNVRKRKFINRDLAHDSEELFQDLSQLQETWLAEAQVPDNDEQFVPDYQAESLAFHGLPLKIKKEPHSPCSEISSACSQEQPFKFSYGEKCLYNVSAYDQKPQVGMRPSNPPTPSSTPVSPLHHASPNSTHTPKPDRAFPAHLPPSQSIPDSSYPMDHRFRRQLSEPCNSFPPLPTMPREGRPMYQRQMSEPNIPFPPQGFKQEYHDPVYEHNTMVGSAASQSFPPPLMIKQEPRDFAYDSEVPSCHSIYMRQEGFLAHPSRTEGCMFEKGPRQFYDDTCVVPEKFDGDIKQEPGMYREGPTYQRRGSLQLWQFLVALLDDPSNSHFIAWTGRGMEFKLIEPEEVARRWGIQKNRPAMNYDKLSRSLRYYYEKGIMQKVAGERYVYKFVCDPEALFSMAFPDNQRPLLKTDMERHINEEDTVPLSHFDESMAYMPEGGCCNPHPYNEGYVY
# Sequence of ETV5 (P41161 whole entry): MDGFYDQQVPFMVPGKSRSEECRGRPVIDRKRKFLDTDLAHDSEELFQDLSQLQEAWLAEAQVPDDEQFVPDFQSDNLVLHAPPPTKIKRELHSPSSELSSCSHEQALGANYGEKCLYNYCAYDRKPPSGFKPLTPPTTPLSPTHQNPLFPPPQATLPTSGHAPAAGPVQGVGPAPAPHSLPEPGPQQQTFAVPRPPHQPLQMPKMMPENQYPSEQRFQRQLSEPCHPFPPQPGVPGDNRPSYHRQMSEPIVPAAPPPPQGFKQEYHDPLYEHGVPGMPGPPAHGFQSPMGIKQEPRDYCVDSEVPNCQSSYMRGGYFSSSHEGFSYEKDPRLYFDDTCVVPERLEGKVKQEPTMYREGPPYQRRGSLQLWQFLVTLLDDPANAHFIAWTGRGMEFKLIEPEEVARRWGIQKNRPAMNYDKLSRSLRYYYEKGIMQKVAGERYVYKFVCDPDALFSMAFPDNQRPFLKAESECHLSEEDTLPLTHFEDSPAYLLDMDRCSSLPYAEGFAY
# Sequence of CRX (O43186 whole entry): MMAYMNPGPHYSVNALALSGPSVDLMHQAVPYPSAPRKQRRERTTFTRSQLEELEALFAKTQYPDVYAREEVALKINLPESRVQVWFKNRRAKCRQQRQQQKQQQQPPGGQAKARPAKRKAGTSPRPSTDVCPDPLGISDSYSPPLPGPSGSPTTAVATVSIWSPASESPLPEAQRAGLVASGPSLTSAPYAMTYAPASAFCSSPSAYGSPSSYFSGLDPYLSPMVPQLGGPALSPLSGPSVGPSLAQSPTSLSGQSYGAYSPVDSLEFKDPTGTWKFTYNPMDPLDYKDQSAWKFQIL
# Sequence of SPIB (Q01892 whole entry): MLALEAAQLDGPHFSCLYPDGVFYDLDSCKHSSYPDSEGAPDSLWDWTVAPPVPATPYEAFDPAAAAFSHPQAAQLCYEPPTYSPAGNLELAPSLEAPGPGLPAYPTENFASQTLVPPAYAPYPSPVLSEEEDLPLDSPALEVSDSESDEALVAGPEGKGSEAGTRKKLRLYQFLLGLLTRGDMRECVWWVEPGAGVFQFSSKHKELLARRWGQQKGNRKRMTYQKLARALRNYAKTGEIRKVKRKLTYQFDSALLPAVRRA
# Sequence of ELF4 (Q99607 whole entry): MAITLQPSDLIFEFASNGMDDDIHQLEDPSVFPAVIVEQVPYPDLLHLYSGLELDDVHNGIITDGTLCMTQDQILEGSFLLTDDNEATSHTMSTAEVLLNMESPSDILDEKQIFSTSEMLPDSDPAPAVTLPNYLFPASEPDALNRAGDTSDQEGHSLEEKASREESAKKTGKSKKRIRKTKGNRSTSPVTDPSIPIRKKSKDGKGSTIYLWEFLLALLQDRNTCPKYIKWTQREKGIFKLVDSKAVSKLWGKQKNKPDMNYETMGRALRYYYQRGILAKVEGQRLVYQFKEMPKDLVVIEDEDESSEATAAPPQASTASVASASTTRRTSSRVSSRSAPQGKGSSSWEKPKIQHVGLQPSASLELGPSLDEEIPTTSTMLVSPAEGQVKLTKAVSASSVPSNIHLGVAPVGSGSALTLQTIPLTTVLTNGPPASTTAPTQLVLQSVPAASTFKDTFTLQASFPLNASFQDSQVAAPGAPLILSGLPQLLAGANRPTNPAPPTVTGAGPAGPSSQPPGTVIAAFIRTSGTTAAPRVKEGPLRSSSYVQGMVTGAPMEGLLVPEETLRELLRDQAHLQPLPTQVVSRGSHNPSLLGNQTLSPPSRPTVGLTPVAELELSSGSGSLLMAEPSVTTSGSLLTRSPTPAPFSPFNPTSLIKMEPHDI
sequence,measurement,setting,value
GCTGAT,binding signal,[1],"1.11 fold enrichment (6-mer frequency, TF over GST control)"
same,binding signal,[2],"1.1 fold enrichment (6-mer frequency, TF over GST control)"
same,binding signal,[3],"1.18 fold enrichment (6-mer frequency, TF over GST control)"
same,binding signal,[4],"1.1 fold enrichment (6-mer frequency, TF over GST control)"
same,binding signal,[5],"1.22 fold enrichment (6-mer frequency, TF over GST control)"
same,binding signal,[6],"1.33 fold enrichment (6-mer frequency, TF over GST control)"
same,binding signal,[7],"1.08 fold enrichment (6-mer frequency, TF over GST control)"
same,binding signal,[8],"1.11 fold enrichment (6-mer frequency, TF over GST control)"
same,binding signal,[9],"1.33 fold enrichment (6-mer frequency, TF over GST control)"
same,binding signal,[10],"1.07 fold enrichment (6-mer frequency, TF over GST control)"
same,binding signal,[11],"1.11 fold enrichment (6-mer frequency, TF over GST control)"
same,binding signal,[12],"1.16 fold enrichment (6-mer frequency, TF over GST control)"
same,binding signal,[13],"1.19 fold enrichment (6-mer frequency, TF over GST control)"
same,binding signal,[14],"1.19 fold enrichment (6-mer frequency, TF over GST control)"
same,binding signal,[15],"1.25 fold enrichment (6-mer frequency, TF over GST control)"
same,binding signal,[16],"1.08 fold enrichment (6-mer frequency, TF over GST control)"
same,binding signal,[17],"1.16 fold enrichment (6-mer frequency, TF over GST control)"
same,binding signal,[18],"1.39 fold enrichment (6-mer frequency, TF over GST control)"
same,binding signal,[19],"1.2 fold enrichment (6-mer frequency, TF over GST control)"
